Data published in ChEMBL document CHEMBL3988442, “University of Dundee, Small-Polar-MMV Screening Library” (2021).
For part of these data: Entries with a potency or affinity are not part of this list.

Key:
Set-up in all cases: scale not given: direction of the effect not stated beside the values
[1] = biological target: Protein translocase subunit SecA (Escherichia coli (strain K12)) (UniProt P10408); assay: Assay to Identify E. coli SecA ATPase Inhibitors; assay type: functional; settings: 30 µM
Protein translocase subunit SecA (Escherichia coli (strain K12)), sequence (P10408 whole entry): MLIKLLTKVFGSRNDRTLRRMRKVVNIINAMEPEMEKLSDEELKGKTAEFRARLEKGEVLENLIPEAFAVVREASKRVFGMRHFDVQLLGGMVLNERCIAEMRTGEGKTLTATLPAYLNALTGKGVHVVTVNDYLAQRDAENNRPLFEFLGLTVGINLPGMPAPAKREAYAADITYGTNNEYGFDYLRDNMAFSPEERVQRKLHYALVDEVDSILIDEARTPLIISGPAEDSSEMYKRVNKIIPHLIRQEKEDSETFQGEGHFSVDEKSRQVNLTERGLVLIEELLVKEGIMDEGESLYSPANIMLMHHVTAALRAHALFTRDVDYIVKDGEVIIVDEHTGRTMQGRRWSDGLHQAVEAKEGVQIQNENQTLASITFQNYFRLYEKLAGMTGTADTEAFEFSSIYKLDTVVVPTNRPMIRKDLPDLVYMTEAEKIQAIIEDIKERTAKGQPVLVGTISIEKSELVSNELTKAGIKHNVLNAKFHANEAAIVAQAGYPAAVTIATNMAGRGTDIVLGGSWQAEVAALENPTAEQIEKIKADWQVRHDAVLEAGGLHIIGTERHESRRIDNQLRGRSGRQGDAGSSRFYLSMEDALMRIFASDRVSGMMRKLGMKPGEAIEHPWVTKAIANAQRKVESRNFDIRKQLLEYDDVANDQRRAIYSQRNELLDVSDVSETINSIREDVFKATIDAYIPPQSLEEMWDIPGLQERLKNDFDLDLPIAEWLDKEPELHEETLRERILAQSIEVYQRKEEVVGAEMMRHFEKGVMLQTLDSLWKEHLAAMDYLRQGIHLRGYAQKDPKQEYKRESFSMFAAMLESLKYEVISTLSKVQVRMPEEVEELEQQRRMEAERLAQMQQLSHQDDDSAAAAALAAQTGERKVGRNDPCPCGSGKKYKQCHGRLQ

[2] = biological target: T1, Ubiquitin-activating enzyme e1, putative (Leishmania donovani (strain BPK282A1)) (UniProt E9BSI1); assay: Leishmania donovani Ubiquitin Activating Enzyme (LdE1); assay type: functional; settings: 30 µM
T1 sequence (whole entry): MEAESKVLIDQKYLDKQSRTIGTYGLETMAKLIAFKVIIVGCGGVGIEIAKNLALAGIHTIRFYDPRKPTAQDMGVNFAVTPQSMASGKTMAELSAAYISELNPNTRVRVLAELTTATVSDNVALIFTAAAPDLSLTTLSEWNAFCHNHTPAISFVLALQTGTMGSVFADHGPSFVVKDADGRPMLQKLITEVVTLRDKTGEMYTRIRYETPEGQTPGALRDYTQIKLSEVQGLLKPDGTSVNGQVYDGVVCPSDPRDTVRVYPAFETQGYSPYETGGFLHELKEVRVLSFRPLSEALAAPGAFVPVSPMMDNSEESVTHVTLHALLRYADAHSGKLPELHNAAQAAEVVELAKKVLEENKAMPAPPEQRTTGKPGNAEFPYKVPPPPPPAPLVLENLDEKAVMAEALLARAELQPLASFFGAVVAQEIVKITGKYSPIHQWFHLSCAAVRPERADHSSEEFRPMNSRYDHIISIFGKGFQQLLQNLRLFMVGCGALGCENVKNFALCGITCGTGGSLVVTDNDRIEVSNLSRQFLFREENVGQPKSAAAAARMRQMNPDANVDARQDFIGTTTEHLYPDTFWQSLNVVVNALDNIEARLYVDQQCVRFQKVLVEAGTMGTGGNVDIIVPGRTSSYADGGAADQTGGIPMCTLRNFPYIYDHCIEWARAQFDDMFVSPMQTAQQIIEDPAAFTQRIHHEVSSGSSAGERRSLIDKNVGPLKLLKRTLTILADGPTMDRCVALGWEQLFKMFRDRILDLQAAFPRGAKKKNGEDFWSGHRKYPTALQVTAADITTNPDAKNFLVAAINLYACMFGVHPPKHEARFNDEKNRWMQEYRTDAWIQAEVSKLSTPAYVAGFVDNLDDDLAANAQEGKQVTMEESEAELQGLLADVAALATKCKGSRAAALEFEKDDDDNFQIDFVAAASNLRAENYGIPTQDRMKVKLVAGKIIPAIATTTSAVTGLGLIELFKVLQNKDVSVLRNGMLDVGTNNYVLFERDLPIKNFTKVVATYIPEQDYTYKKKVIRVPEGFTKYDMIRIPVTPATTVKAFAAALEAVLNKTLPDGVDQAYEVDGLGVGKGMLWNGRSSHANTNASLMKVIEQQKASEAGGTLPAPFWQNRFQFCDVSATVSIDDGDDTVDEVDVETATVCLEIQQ

[3] = biological target: Sialic acid-binding Ig-like lectin 9 (Homo sapiens) (UniProt Q9Y336); assay: Hs-Siglec9 ALPHAscreen SOP 20170721; settings: 10 µM
Sialic acid-binding Ig-like lectin 9 (Homo sapiens), sequence (Q9Y336 whole entry): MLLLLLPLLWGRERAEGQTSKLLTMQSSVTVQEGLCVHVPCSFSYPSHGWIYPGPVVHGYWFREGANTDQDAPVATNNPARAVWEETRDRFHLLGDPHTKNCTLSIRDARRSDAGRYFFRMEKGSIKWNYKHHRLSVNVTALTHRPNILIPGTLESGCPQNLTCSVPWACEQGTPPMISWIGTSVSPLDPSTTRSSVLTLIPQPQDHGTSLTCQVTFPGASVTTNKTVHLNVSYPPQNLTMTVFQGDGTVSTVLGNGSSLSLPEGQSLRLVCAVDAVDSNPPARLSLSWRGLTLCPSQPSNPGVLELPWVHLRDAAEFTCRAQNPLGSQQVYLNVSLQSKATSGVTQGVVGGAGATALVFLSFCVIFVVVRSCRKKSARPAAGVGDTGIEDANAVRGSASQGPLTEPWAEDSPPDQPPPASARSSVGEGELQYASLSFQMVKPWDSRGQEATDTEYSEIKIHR

[4] = system: Trypanosoma cruzi; assay: Trypanosoma cruzi phosphomannomutase and mannose-1-phosphate guanylyltransferase assay; assay type: functional; settings: 10 µM
[5] = biological target: T2, Arginase-2, mitochondrial (Homo sapiens) (UniProt P78540); assay: in vitro enzyme assay to detect the production of urea directly proportional to the activity of Arginase II; assay type: functional; settings: 33.3 µM; note: in the data most compounds retested in dose-response had high values
T2 sequence (whole entry): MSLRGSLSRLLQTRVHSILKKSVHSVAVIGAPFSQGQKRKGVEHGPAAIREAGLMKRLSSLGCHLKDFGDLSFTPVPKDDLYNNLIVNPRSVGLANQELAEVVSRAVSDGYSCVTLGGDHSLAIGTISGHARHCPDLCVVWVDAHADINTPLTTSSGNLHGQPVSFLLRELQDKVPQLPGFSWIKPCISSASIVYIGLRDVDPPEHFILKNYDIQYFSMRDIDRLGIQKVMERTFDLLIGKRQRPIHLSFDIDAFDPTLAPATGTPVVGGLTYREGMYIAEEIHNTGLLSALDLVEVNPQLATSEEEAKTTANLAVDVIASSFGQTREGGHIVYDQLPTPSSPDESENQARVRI

[6] = biological target: T3, Proteasome subunit beta (Trypanosoma cruzi) (UniProt O96673); assay: Trypanosoma cruzi proteasome chymotrypsin-like activity (TcProtChymo) assay.; note: in the data most compounds retested in dose-response had high values; assay type: functional; settings: 9.37 µM
T3 sequence (whole entry): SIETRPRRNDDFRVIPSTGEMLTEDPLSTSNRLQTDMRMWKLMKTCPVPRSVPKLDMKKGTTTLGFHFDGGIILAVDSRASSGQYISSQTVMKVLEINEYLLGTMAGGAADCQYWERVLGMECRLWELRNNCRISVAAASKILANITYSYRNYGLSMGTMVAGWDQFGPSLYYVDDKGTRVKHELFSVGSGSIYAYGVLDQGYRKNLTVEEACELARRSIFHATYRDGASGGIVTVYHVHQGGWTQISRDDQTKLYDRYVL

[7] = organism: Homo sapiens; assay: To identify inhibition of the IFN signalling (Jak-Stat) pathway via expression of an eGFP reporter gene under the control of an IFN-stimulated response element (ISRE) containing MxA promoter.; assay type: functional; settings: 30 µM
[8] = biological target: T4, Tyrosyl-tRNA synthetase, putative (Trypanosoma cruzi (strain CL Brener)) (UniProt Q4DSP6); assay: Trypanosoma cruzi tyrosyl tRNA synthetase (TcYRS) _High Tyrosine SOP; assay type: functional; settings: 30 µM; note: in the data most compounds retested in dose-response had high values
T4 sequence (whole entry): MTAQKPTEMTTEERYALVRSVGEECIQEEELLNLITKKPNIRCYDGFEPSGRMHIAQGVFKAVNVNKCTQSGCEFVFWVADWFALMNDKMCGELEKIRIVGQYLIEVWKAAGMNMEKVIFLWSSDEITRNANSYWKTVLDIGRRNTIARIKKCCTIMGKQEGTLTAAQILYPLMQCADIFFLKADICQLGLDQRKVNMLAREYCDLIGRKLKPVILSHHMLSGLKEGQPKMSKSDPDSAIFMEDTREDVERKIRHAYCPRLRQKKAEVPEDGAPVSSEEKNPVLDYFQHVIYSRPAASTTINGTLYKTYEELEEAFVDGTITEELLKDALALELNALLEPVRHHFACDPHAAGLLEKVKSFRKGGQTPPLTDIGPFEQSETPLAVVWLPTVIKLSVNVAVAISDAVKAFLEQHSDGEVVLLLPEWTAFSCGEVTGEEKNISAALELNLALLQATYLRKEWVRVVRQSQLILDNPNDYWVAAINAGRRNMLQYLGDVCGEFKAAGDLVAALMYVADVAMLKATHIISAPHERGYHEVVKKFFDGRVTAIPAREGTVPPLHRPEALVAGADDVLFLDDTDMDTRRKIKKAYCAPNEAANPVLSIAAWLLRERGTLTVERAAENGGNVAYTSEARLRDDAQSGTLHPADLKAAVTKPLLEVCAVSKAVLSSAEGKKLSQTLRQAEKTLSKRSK

[9] = biological target: T4, Tyrosyl-tRNA synthetase, putative (Trypanosoma cruzi (strain CL Brener)); assay: Trypanosoma cruzi tyrosyl tRNA synthetase (TcYRS) SOP; assay type: functional; settings: 30 µM
[10] = biological target: Chromo domain-containing protein 1 (Saccharomyces cerevisiae (strain ATCC 204508 / S288c) (Baker's yeast)) (UniProt P32657); assay: ScCHD-1 Enzyme Inhibition Assay; assay type: functional; settings: 30 µM; note: in the data most compounds retested in dose-response had high values
Chromo domain-containing protein 1 (Saccharomyces cerevisiae (strain ATCC 204508 / S288c) (Baker's yeast)), sequence (P32657 whole entry, the tested form may be a part): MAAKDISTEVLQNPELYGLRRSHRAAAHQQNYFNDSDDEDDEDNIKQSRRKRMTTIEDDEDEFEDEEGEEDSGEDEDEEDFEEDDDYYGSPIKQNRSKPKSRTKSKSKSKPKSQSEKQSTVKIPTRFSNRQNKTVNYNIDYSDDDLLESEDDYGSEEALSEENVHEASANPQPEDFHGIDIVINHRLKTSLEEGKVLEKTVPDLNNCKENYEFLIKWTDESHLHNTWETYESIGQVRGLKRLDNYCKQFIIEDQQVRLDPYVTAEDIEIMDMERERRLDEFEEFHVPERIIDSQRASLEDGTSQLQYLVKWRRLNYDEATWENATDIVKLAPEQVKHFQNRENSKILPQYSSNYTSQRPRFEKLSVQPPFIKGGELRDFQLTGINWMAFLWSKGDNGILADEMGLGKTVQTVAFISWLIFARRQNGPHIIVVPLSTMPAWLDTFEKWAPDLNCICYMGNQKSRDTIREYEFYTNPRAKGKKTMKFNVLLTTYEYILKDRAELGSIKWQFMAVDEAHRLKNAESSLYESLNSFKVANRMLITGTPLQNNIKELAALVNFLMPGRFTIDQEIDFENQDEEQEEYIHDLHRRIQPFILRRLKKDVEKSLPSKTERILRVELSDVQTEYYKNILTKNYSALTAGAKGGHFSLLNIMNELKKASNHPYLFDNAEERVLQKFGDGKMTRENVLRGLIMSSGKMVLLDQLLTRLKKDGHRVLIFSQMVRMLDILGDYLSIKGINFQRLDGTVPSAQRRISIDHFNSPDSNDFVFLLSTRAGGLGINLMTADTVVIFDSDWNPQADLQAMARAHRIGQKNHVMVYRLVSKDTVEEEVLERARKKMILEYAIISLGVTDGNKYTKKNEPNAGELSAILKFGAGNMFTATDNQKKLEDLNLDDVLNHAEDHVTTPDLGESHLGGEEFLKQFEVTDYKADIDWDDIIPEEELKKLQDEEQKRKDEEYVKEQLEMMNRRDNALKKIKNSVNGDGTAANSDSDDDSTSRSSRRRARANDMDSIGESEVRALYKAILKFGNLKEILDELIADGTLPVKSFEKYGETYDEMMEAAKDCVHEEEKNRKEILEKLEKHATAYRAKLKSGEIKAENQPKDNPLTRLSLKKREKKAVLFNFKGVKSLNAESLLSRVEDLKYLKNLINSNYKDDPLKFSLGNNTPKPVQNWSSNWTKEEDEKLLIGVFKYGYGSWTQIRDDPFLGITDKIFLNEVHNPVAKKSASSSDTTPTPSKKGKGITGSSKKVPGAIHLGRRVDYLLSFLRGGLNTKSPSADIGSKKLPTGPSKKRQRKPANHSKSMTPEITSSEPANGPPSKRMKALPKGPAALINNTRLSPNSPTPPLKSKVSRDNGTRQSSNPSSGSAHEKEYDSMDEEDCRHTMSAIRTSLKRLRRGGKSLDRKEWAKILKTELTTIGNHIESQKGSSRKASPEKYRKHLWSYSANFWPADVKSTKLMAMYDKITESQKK

O=C(C1CC=CC1)N1CCC2(CC1)CN(Cc1ccccn1)CCO2
Percent Effect [1]: -2.34% | Percent Effect [2]: 1.3% | Percent Effect [3]: -0.373% | Percent Effect [4]: 2.63% | Percent Effect [5]: -4.86% | Percent Effect [6]: 5.74% | Percent Effect [7]: -19% | Percent Effect [8]: 1.58% | Percent Effect [9]: 5.13% | Percent Effect [10]: 3.73%

CCc1ccc(O)c(C(=O)NC2CCN(S(=O)(=O)CC)CC2)c1
Percent Effect [1]: -6.37% | Percent Effect [2]: 17.9% | Percent Effect [3]: -17.5% | Percent Effect [4]: 5.35% | Percent Effect [5]: -4.92% | Percent Effect [6]: 10.2% | Percent Effect [7]: 20.5% | Percent Effect [8]: 1.44% | Percent Effect [9]: 22.9% | Percent Effect [10]: -10.9%

CCN1C(=O)CCCC12CCCN(C(=O)c1conc1C)C2 (stereo not given)
Percent Effect [1]: -1.85% | Percent Effect [2]: 3.9% | Percent Effect [3]: -5.23% | Percent Effect [4]: -3.75% | Percent Effect [5]: -0.457% | Percent Effect [6]: 5.75% | Percent Effect [7]: 14% | Percent Effect [8]: -4.83% | Percent Effect [9]: -5% | Percent Effect [10]: -2.52%

Cc1ccc(C(=O)N2CCN(CCc3cccs3)CC2)c(=O)[nH]1
Percent Effect [1]: -2.8% | Percent Effect [2]: 2.56% | Percent Effect [3]: -0.768% | Percent Effect [4]: -1.6% | Percent Effect [5]: 8.61% | Percent Effect [6]: -2.65% | Percent Effect [7]: 24.3% | Percent Effect [8]: 3.35% | Percent Effect [9]: 10.8% | Percent Effect [10]: -2.19%

c1ccc(OCc2ccncc2)c(CNC2CCc3ncnn3C2)c1 (stereo not given)
Percent Effect [1]: 1.01% | Percent Effect [2]: 17.9% | Percent Effect [3]: -16.6% | Percent Effect [4]: -0.845% | Percent Effect [5]: 10.7% | Percent Effect [6]: 11.5% | Percent Effect [7]: 20% | Percent Effect [8]: 7.18% | Percent Effect [9]: 18.1% | Percent Effect [10]: -0.669%

Cc1ccsc1C(=O)N1Cc2ccccc2C2(CCN(C)CC2)C1
Percent Effect [1]: -4.41% | Percent Effect [2]: -1.3% | Percent Effect [3]: -5.71% | Percent Effect [4]: -5.55% | Percent Effect [5]: -2.02% | Percent Effect [6]: 5.56% | Percent Effect [7]: -24.7% | Percent Effect [8]: 1.58% | Percent Effect [9]: 2.56% | Percent Effect [10]: -2.8%

COCCCNc1nccc(-c2c[nH][nH]c2=O)n1
Percent Effect [1]: -1.57% | Percent Effect [2]: 8% | Percent Effect [3]: -3.19% | Percent Effect [4]: -6.63% | Percent Effect [5]: -3.55% | Percent Effect [6]: 19.9% | Percent Effect [7]: 12.9% | Percent Effect [8]: -1.58% | Percent Effect [9]: 0% | Percent Effect [10]: -11.7%

Cc1ccc2oc(C(=O)N3CCC(C(=O)N4CCCC4)CC3)cc2n1
Percent Effect [1]: -3.66% | Percent Effect [2]: 7.69% | Percent Effect [3]: 1.13% | Percent Effect [4]: 2.35% | Percent Effect [5]: 6.56% | Percent Effect [6]: -0.768% | Percent Effect [7]: 7.89% | Percent Effect [8]: 9.09% | Percent Effect [9]: 18.1% | Percent Effect [10]: -0.651%

CNC(=O)C1(c2cnccn2)CCCN1C(=O)c1ccccc1OC (stereo not given)
Percent Effect [1]: 0.772% | Percent Effect [2]: 14.7% | Percent Effect [3]: -7.91% | Percent Effect [4]: -1.77% | Percent Effect [5]: -3.98% | Percent Effect [6]: 9.36% | Percent Effect [7]: 17.4% | Percent Effect [8]: -2.12% | Percent Effect [9]: 5% | Percent Effect [10]: -18.1%
